Common to all, as to assay: DAPPL (digital affinity profiling via proximity ligation, sequencing); 10 mM Tris-HCl pH 7.5, 50 mM NaCl, 1 mM DTT, 4% glycerol, room temperature, 30 min; GST-TFs on glutathione beads, 16-mer random dsDNA library, 0.1% formaldehyde crosslink after washing; high values mean tight binding
Holding throughout (conditions): protein: recombinant; tags: N-terminal GST; dsDNA, one strand shown

The target of one test is T1, FEV (Homo sapiens, UniProt Q99581 1-238).
T1 sequence: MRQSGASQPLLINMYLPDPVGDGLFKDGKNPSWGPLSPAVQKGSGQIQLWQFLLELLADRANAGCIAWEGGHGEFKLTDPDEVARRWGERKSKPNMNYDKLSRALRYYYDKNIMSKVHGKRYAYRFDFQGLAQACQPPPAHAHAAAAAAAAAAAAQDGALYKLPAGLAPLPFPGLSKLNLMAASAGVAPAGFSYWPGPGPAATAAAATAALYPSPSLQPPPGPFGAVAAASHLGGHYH
In outline: (§1)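 In yeast, human transcription factors were expressed with a GST fusion, then pulled down on glutathione beads and given DNA barcodes. Pooled with a tag-only sample, they were exposed to 200 nmole of a 16-mer random double-stranded DNA library (Tris/NaCl/DTT/glycerol buffer, room temperature, 30 min), washed, crosslinked with 0.1% formaldehyde, proximity-ligated using BsaI/T4 ligase for 1 h at 37 °C, PCR-amplified and read on an Illumina NextSeq500. Each hexamer's frequency of reads for a factor, divided by the matching frequency for the tag-only sample, gives the binding signal.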

In another test the target is ETV5 (Homo sapiens, UniProt P41161 1-510). The procedure, abridged:
as §1

In another test the target is T2, SPIC (Homo sapiens, UniProt Q8N5J4 1-248).
T2 sequence: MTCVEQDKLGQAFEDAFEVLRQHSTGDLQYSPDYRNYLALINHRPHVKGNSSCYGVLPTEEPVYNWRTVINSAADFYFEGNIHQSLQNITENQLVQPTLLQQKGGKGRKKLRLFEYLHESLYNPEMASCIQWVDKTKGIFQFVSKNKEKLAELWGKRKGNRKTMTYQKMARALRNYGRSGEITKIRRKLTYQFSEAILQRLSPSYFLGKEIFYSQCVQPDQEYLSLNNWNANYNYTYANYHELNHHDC
The procedure, abridged: as §1

The next test concerns the target ELF4 (Homo sapiens, UniProt Q99607 1-663). The procedure, abridged: as §1
The next test addresses T3, ELK4 (Homo sapiens, UniProt P28324-2 1-405).
T3 sequence: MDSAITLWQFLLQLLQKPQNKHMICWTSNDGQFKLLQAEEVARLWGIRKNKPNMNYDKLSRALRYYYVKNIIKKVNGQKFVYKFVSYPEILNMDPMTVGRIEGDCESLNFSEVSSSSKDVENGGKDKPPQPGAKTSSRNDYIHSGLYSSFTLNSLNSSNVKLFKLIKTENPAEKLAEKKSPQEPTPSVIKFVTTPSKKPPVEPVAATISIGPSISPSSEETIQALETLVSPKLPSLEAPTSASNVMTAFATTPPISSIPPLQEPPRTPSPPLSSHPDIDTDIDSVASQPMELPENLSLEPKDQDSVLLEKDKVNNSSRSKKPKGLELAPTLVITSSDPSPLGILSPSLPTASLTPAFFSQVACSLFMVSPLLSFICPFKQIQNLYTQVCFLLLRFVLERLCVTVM
The procedure, abridged: as §1

For another test, the target named is T4, ETV2 (Homo sapiens, UniProt O00321 1-342).
T4 sequence: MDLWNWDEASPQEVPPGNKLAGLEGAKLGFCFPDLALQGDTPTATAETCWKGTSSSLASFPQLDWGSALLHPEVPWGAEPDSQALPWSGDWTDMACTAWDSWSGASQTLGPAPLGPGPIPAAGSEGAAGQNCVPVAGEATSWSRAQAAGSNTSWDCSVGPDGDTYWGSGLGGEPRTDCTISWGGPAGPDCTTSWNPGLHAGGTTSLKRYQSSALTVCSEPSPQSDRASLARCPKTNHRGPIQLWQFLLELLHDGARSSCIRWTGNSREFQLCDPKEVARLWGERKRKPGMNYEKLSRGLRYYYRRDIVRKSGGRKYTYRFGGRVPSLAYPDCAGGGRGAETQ
In outline: as §1

A further test has as its target T5, ELF3 (Homo sapiens, UniProt P78545 1-371).
T5 sequence: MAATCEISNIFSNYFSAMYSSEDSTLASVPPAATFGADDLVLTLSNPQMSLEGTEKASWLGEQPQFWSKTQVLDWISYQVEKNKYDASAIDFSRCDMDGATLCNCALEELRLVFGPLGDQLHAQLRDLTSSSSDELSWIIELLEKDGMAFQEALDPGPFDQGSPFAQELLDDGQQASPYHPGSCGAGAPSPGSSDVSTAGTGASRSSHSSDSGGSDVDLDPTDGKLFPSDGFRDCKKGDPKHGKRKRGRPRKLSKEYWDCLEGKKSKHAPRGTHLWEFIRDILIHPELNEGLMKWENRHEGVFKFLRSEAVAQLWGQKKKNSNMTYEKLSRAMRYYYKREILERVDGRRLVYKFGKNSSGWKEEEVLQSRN
In outline:
as §1

In the next test the target is ETV1 (Homo sapiens, UniProt P50549 1-477). The procedure, abridged:
as §1

ETV1, sequence (P50549 whole entry): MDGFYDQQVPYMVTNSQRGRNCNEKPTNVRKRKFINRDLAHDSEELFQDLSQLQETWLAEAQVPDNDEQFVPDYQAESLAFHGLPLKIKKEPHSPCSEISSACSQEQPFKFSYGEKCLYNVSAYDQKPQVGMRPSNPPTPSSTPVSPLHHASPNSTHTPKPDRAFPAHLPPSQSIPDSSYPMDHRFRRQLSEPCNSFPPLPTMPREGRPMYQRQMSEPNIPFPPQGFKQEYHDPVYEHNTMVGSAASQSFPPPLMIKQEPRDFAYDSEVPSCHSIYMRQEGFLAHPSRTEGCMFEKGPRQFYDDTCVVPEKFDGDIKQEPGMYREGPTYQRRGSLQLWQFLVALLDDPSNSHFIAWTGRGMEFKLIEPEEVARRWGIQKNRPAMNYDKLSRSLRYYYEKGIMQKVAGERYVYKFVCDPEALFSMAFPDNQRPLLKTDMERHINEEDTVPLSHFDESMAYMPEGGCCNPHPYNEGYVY
ELF4, sequence (Q99607 whole entry): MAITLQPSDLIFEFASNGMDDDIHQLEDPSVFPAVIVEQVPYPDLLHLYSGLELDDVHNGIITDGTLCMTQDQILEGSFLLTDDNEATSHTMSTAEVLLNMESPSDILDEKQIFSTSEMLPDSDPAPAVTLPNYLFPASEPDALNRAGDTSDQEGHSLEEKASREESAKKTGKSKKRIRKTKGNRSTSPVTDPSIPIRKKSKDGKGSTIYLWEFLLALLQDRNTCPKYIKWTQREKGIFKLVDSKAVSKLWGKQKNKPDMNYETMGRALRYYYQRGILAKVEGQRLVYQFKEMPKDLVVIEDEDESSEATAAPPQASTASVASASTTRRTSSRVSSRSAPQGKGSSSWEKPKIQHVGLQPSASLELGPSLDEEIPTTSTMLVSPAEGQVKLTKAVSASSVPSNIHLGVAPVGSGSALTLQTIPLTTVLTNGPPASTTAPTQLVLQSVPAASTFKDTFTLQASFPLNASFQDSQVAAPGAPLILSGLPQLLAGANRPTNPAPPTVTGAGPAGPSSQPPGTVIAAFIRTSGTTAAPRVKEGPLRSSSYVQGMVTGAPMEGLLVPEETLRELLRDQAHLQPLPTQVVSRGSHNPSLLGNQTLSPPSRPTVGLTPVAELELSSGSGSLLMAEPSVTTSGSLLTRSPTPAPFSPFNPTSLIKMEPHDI
ETV5, sequence (P41161 whole entry): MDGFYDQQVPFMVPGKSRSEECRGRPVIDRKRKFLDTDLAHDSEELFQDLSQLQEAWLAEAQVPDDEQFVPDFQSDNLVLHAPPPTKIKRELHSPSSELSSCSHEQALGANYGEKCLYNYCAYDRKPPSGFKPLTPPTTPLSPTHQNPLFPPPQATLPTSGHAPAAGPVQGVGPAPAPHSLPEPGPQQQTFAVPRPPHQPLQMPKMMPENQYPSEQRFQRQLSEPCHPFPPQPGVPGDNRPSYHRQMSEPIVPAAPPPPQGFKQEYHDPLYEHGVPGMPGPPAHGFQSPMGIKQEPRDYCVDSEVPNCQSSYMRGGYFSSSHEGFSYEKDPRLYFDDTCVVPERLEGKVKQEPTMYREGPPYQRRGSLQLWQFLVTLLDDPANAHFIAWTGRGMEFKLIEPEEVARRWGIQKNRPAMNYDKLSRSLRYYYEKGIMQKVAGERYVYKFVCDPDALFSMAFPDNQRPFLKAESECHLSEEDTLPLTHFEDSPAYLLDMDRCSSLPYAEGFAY

GGCCTC: the binding signal was 1.07 fold enrichment (6-mer frequency, TF over GST control) with FEV; 1.15 fold enrichment (6-mer frequency, TF over GST control) with ETV5; 1.01 fold enrichment (6-mer frequency, TF over GST control) with SPIC; 1.12 fold enrichment (6-mer frequency, TF over GST control) with ELF4; 1.17 fold enrichment (6-mer frequency, TF over GST control) with ELK4; 1.17 fold enrichment (6-mer frequency, TF over GST control) in the test with ETV2. The binding signal with ELF3 was 1.05 fold enrichment (6-mer frequency, TF over GST control); with ETV1, 1.07 fold enrichment (6-mer frequency, TF over GST control).

Turning to GCCGAC, the binding signal with FEV was 1.14 fold enrichment (6-mer frequency, TF over GST control); with ETV5 it was 1.02 fold enrichment (6-mer frequency, TF over GST control); in the test with SPIC it was 1.34 fold enrichment (6-mer frequency, TF over GST control); with ELF4 it was 1.08 fold enrichment (6-mer frequency, TF over GST control); in the test with ELK4, 1.15 fold enrichment (6-mer frequency, TF over GST control); in the test with ETV2, 1.15 fold enrichment (6-mer frequency, TF over GST control). Besides, the binding signal with ELF3 is 1 fold enrichment (6-mer frequency, TF over GST control); with ETV1, 1.04 fold enrichment (6-mer frequency, TF over GST control).

Regarding CCAACG, the binding signal with FEV is 1.14 fold enrichment (6-mer frequency, TF over GST control); with ETV5, 1.06 fold enrichment (6-mer frequency, TF over GST control); with SPIC, 1.11 fold enrichment (6-mer frequency, TF over GST control); in the test with ELF4 it was 1.21 fold enrichment (6-mer frequency, TF over GST control); with ELK4, 1.12 fold enrichment (6-mer frequency, TF over GST control); with ETV2, 1.14 fold enrichment (6-mer frequency, TF over GST control). The binding signal with ELF3 was 1.17 fold enrichment (6-mer frequency, TF over GST control); with ETV1 it was 1.11 fold enrichment (6-mer frequency, TF over GST control).

Consider CGTACC, for which the binding signal in the test with FEV was 1.19 fold enrichment (6-mer frequency, TF over GST control); in the test with ETV5, 1.17 fold enrichment (6-mer frequency, TF over GST control); with SPIC, 1.14 fold enrichment (6-mer frequency, TF over GST control); with ELF4 it was 1.17 fold enrichment (6-mer frequency, TF over GST control); in the test with ELK4, 1.18 fold enrichment (6-mer frequency, TF over GST control); in the test with ETV2, 1.15 fold enrichment (6-mer frequency, TF over GST control). The binding signal was 1.25 fold enrichment (6-mer frequency, TF over GST control) in the test with ELF3 and 1.26 fold enrichment (6-mer frequency, TF over GST control) with ETV1.

For the sequence CCGGTT, the binding signal in the test with FEV is 2.7 fold enrichment (6-mer frequency, TF over GST control); with ETV5, 2.15 fold enrichment (6-mer frequency, TF over GST control); with SPIC, 1.68 fold enrichment (6-mer frequency, TF over GST control); with ELF4, 1.83 fold enrichment (6-mer frequency, TF over GST control); with ELK4, 1.87 fold enrichment (6-mer frequency, TF over GST control); in the test with ETV2, 2.08 fold enrichment (6-mer frequency, TF over GST control). Besides, the binding signal with ELF3 is 2.09 fold enrichment (6-mer frequency, TF over GST control); in the test with ETV1, 2.04 fold enrichment (6-mer frequency, TF over GST control).

For TTGGCC, the binding signal with FEV is 1.14 fold enrichment (6-mer frequency, TF over GST control); with ETV5 it was 1.12 fold enrichment (6-mer frequency, TF over GST control); with SPIC, 1.06 fold enrichment (6-mer frequency, TF over GST control); with ELF4 it was 1.18 fold enrichment (6-mer frequency, TF over GST control); with ELK4 it was 1.08 fold enrichment (6-mer frequency, TF over GST control); in the test with ETV2, 1.08 fold enrichment (6-mer frequency, TF over GST control). Besides, the binding signal with ELF3 is 1.12 fold enrichment (6-mer frequency, TF over GST control); with ETV1, 1.02 fold enrichment (6-mer frequency, TF over GST control).

As to CATCCG, the binding signal with FEV was 2.77 fold enrichment (6-mer frequency, TF over GST control); with ETV5, 2.19 fold enrichment (6-mer frequency, TF over GST control); in the test with SPIC, 2.11 fold enrichment (6-mer frequency, TF over GST control); in the test with ELF4, 1.82 fold enrichment (6-mer frequency, TF over GST control); with ELK4, 1.71 fold enrichment (6-mer frequency, TF over GST control); with ETV2, 2.11 fold enrichment (6-mer frequency, TF over GST control). Besides, the binding signal was 1.9 fold enrichment (6-mer frequency, TF over GST control) with ELF3 and 2.19 fold enrichment (6-mer frequency, TF over GST control) with ETV1.

With CCGCGC, the binding signal with FEV is 1.11 fold enrichment (6-mer frequency, TF over GST control); with ETV5, 1.21 fold enrichment (6-mer frequency, TF over GST control); with SPIC, 1.41 fold enrichment (6-mer frequency, TF over GST control); with ELF4 it was 1.07 fold enrichment (6-mer frequency, TF over GST control); with ELK4, 1.35 fold enrichment (6-mer frequency, TF over GST control); in the test with ETV2 it was 1.29 fold enrichment (6-mer frequency, TF over GST control). In addition, the binding signal with ELF3 is 1.01 fold enrichment (6-mer frequency, TF over GST control); with ETV1, 1.06 fold enrichment (6-mer frequency, TF over GST control).

These data come from paper PMC7862700, “An all-to-all approach to the identification of sequence-specific readers for epigenetic DNA modifications on cytosine”.
